{"source": "PubChem BioAssay (NCATS)", "note": "Records with an inconclusive call do not appear. Unmarked numbers belong to inactive results. Calls follow the shape of the full dose curve."}
{"assay": "S16 Schwann cell PMP22 intronic element beta-lactamase assay (AID 624044);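 also: 0% = DMSO and -100% = potassium clavulanate positive control; nearly all actives have a fitted effect of over 15% in size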", "details": "S16 rat Schwann cells, PMP22 element beta-lactamase FRET, 24 h; series mostly up to 38.3 µM; ratio activity, negative = inhibition: at the top concentration", "summary_of_the_method": "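Beta-lactamase reporter under a PMP22 intronic regulatory element in stable S16 rat Schwann cells; 24 h compound exposure. 460 nm blue signal normalized between DMSO (0%) and potassium clavulanate, with 535 nm FRET tracking viability; curves classed by r2 and response.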"}
{"compound": "CC(=O)Nc1ccc(OCCOCCOc2ccc(NC(C)=O)cc2)cc1", "ratio activity, negative = inhibition": "4.06%"}
{"compound": "CCS(=O)(=O)CCn1c([N+](=O)[O-])cnc1C", "ratio activity, negative = inhibition": "-1.89% [at 17.1 µM]"}
{"compound": "COc1ccc(NS(=O)(=O)c2ccc(N)cc2)nn1", "ratio activity, negative = inhibition": "0.177% [at 17.1 µM]"}
{"compound": "CCCCC1(COC(=O)CCC(=O)O)C(=O)N(c2ccccc2)N(c2ccccc2)C1=O", "ratio activity, negative = inhibition": "2.12% [at 17.1 µM]"}
{"compound": "O=S1(=O)OC(c2ccc(O)cc2)(c2ccc(O)cc2)c2ccccc21", "ratio activity, negative = inhibition": "1.28%"}
{"compound": "CCCOC(=O)c1ccc(N)cc1", "ratio activity, negative = inhibition": "-6.79%"}
{"compound": "N[C@@H](Cc1ccc(O)cc1)C(=O)O", "ratio activity, negative = inhibition": "1.42%"}
{"compound": "CCOc1cc(NC(C)=O)ccc1C(=O)OC", "ratio activity, negative = inhibition": "0.411%"}
{"compound": "CC(C)C[C@@H](N)C(=O)O", "ratio activity, negative = inhibition": "-0.354%"}
{"compound": "CC(C)(C)C(=O)OCOC(=O)[C@@H]1N2C(=O)[C@@H](NC(=O)[C@H](N)c3ccccc3)[C@H]2SC1(C)C", "ratio activity, negative = inhibition": "2.77% [at 17.1 µM]"}
{"compound": "NNc1nnc(NN)c2ccccc12", "ratio activity, negative = inhibition": "6.03%"}
{"compound": "Cc1ccc(S(=O)(=O)NC(=O)NC2CCCCCCC2)cc1", "ratio activity, negative = inhibition": "6.46%"}
{"compound": "CCOC(=O)c1cccnc1", "ratio activity, negative = inhibition": "0.059%"}
{"compound": "O=C(O)Cn1c(C(=O)Nc2nc(-c3ccccc3Cl)cs2)cc2ccccc21", "ratio activity, negative = inhibition": "5.65%"}
{"compound": "CN1CCCN=C1COC(=O)C(O)(c1ccccc1)C1CCCCC1", "note": "(centres undefined)", "ratio activity, negative = inhibition": "-14.7%"}
{"compound": "Nc1ccc(C(=O)Oc2ccccc2)c(O)c1", "ratio activity, negative = inhibition": "-0.59%"}
{"compound": "CCCCCCCCCCCCCCCCN", "ratio activity, negative = inhibition": "-1.67%"}
{"compound": "c1ccc2[nH]ccc2c1", "ratio activity, negative = inhibition": "11.7%"}
{"compound": "NC(=O)CC[C@@H](N)C(=O)O", "ratio activity, negative = inhibition": "6.61%"}
{"compound": "NNC(=O)CP(=O)(c1ccccc1)c1ccccc1", "ratio activity, negative = inhibition": "6.78%"}
{"compound": "Cc1cc(OI)c(C(C)C)cc1-c1cc(C(C)C)c(OI)cc1C", "ratio activity, negative = inhibition": "2.3%"}
{"compound": "CC(C)c1cc2c(cc1S(=O)(=O)O)[C@@]1(C)CCC[C@@](C)(C(=O)O)[C@@H]1CC2", "ratio activity, negative = inhibition": "-2.9%"}
{"compound": "CC(=O)SC[C@@H](Cc1ccccc1)C(=O)NCC(=O)OCc1ccccc1", "ratio activity, negative = inhibition": "1.01% [at 17.1 µM]"}
{"compound": "COc1ccccc1Oc1c(NS(=O)(=O)c2ccc(C(C)(C)C)cc2)nc(-c2ncccn2)nc1OCCO", "ratio activity, negative = inhibition": "-0.709%"}
{"compound": "O=C(CN1CCNCC1)NC1CCCCC1", "ratio activity, negative = inhibition": "1.28%"}
{"compound": "CCN(CC)CC1CCCCN1CC(=O)N1c2ccccc2C(=O)Nc2cccnc21", "note": "(centres undefined)", "ratio activity, negative = inhibition": "0.76%"}
{"compound": "CC(O)CCCCn1c(=O)c2c(ncn2C)n(C)c1=O", "note": "(centres undefined)", "ratio activity, negative = inhibition": "2.15%"}
{"compound": "O=C1c2ccccc2C(=O)C1c1ccc(Br)cc1", "ratio activity, negative = inhibition": "4.04%"}
{"compound": "NC(=O)c1ccc([N+](=O)[O-])cc1Cl", "ratio activity, negative = inhibition": "-3.12%"}
{"compound": "O=C(CCBr)N1CCN(C(=O)CCBr)CC1", "ratio activity, negative = inhibition": "1.95%"}
{"compound": "CCCCCCCCCCCCCCCCC(C(=O)O)C(O)(CC(=O)O)C(=O)O", "note": "(centres undefined)", "ratio activity, negative = inhibition": "-0.0998%"}
{"compound": "CCc1nnc(NS(=O)(=O)c2ccc(N)cc2)s1", "ratio activity, negative = inhibition": "3.83%"}
{"compound": "Cc1ccccc1N=Nc1ccc(N=Nc2c(O)ccc3ccccc23)c(C)c1", "ratio activity, negative = inhibition": "-5.13%"}
{"compound": "CCN1CC(CCN2CCOCC2)C(c2ccccc2)(c2ccccc2)C1=O", "note": "(centres undefined)", "ratio activity, negative = inhibition": "5.07%"}
{"compound": "O=C(Cn1ccnc1[N+](=O)[O-])NCc1ccccc1", "ratio activity, negative = inhibition": "-0.913%"}
{"compound": "CCN(CC)S(=O)(=O)c1ccc(C(=O)O)cc1", "ratio activity, negative = inhibition": "5.49%"}
{"compound": "NCc1ccc(S(N)(=O)=O)cc1", "ratio activity, negative = inhibition": "-1.83% [at 17.1 µM]"}
{"compound": "COc1cc(O)cc(O)c1", "ratio activity, negative = inhibition": "0.206%"}
{"compound": "COc1ccc2cc(CCC(C)=O)ccc2c1", "ratio activity, negative = inhibition": "2.71% [at 17.1 µM]"}
